Inconclusive results are not listed. A call without a number means that no potency is given here. The source made the active and inactive calls. Calls come from the whole dose curve; as a rule, active = well fitted curve in the direction sought with a large enough effect; inconclusive = small, poorly fitted or top-dose-only effect, or another doubt; inactive = no such curve, though single readings can be large; an effect the other way counts as inactive or inconclusive.
Experiments:
[1] = target: Glutathione peroxidase 1 (Homo sapiens) (UniProt P07203); assay: Primary qHTS Assay for Inhibitors of Recombinant Selenoprotein Glutathione Peroxidase 1 (GPX1) (AID 1845191); note: nearly all actives have a fitted effect of over 65% in size
Glutathione peroxidase 1 (Homo sapiens), sequence (P07203 whole entry, looked up): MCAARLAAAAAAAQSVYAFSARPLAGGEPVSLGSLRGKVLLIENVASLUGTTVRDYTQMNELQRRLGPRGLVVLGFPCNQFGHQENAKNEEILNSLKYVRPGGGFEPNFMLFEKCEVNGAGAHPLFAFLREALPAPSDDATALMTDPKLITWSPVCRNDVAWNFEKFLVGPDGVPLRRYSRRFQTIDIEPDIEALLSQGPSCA
In short: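 GPX1 10 nM, GR 100 nM, GSH 1 mM, NADPH 0.5 mM, CHP 0.5 mM (final). 30-min cpd preincubation, RT. Ex340/Em450 read t=0, t=15 min.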

[2] = Quantitative High-Throughput drug screen in 47 multiple myeloma cell lines against the NCATS MIPE library collection: Delta47_JCRB cell viability assay (AID 1918925; note: nearly all actives have a fitted effect of over 45% in size; note: potency is the fitted concentration of half-maximal effect)
In short: (§1)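 Luminescent ATP measurement with CellTiter-Glo gives viability, scaled between DMSO-only wells (100%) and media-only wells (0%). Cells, 500 per well, faced library compounds for 48 hours at 37C.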

[3] = Quantitative High-Throughput drug screen in 47 multiple myeloma cell lines against the NCATS MIPE library collection: EJM_DSMZ cell viability assay (AID 1918926; note: nearly all actives have a fitted effect of over 30% in size; note: potency is the fitted concentration of half-maximal effect)
In short: as §1

[4] = target: Phospholipid hydroperoxide glutathione peroxidase GPX4 (Homo sapiens) (UniProt P36969); assay: Primary qHTS Assay for Inhibitors of Recombinant Selenoprotein Glutathione Peroxidase 4 (GPX4) (AID 1845192); note: nearly all actives have a fitted effect of over 65% in size
Phospholipid hydroperoxide glutathione peroxidase GPX4 (Homo sapiens), sequence (P36969 whole entry, looked up): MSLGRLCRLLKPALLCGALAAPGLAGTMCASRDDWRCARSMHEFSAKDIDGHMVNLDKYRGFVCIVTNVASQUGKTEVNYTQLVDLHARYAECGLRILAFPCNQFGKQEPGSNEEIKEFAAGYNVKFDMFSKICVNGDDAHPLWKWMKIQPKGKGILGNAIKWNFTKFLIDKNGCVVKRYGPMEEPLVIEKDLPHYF
In short: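 qHTS, GR-coupled: GPX4 200 nM + cpd 30 min RT → GSH 1 mM, NADPH 0.5 mM, GR 100 nM → CHP 0.5 mM start; fluor 340/450 at t0 and t15 min; no-enzyme wells as control.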

[5] = Quantitative High-Throughput drug screen in 47 multiple myeloma cell lines against the NCATS MIPE library collection: FR4_PLB cell viability assay (AID 1918924; note: nearly all actives have a fitted effect of over 35% in size; note: potency is the fitted concentration of half-maximal effect)
In short: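 qHTS of the MIPE 4.0 collection: 500 myeloma cells/well, 48 h drug exposure at 37C in 5% CO2, then CellTiter-Glo for 5 min at room temperature before luminescence reading.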

[6] = target: Luciferin 4-monooxygenase (Photinus pyralis) (UniProt P08659); assay: Primary firefly luciferase (FLuc) qHTS assay for identification of artifact compounds. (AID 1845220); note: nearly all actives have a fitted effect of over 60% in size
In short: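 Reaction readout was CCD-imaged luminescence, taken 5 min after adding 10 nM purified firefly enzyme to compound-treated wells holding 10 uM luciferin and ATP in pH 7.6 buffer.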

[7] = Primary fluorescence-based thiol-reactive (MSTI) qHTS assay for identification of artifact compounds. (AID 1845221);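 note: series mostly up to about 54 µM; thiol-reactive compounds lower the probe fluorescence signal; nearly all actives have a fitted effect of over 65% in size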
In short: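 Reactivity toward the thiol probe MSTI (4 uM) is scored by fluorescence at Ex/Em 525/598 nm after 1 h at room temperature. Acetyl-MSTI and MSTI define the activity scale.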

[8] = test system: Nanoluciferase (engineered Oplophorus gracilirostris luciferase); assay: Primary Nanoluciferase (NLuc) qHTS assay for identification of artifact compounds. (AID 1845222);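 note: NLuc secreted into diluted conditioned medium of S16 cells; series mostly up to about 54 µM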
In short: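 Concentration-response data were obtained by luminescence after 5 min with Nano-Glo substrate at 1:100. The enzyme was diluted S16 NLuc-expressing cell medium, preincubated with compound for 15 min at RT. Curves were fitted with a 4-parameter Hill model.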

[9] = Primary redox qHTS assay for identification of artifact compounds. (AID 1845223)
In short: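 Redox-cycling detection via DTT (250 uM final) oxidation coupled to Amplex Red (25 uM)/HRP (250 mU/mL) in HBSS. 15 min preincubation plus 30 min after DTT, room temperature. Ex/Em 525/598 nm; 4-parameter Hill fit against DMSO and 10 uM DA3003.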

For `COc1ccc(-c2cc(=O)c3c(O)cc(O)cc3o2)cc1O`, the Potency [1] was “inactive”, the Potency [2] was 4.69 µM (active) and the Potency [3] was 4.69 µM (active).

With `O=c1cc(-c2ccccc2)oc2cc(O)c(O)c(O)c12` the Potency [1] was “inactive” and the Potency [3] was “inactive”.

In the case of `CC(C)(C)C(=O)Oc1ccc2c(c1)nc(NC(=O)c1cccc([N+](=O)[O-])c1)n2CCCO`, the Potency [1] was “inactive”, the Potency [4] was “inactive” and the Potency [2] was “inactive”. The Potency [3] was 13.2 µM (active).

In the case of `CC(C)C[C@H](CC(=O)O)C(=O)N[C@@H](Cc1c[nH]c2ccccc12)C(=O)N[C@@H](C)c1ccccc1`, the Potency [1] was “inactive”, the Potency [4] was “inactive” and the Potency [3] was “inactive”.

In the case of `O=c1c(-c2ccc(O)cc2)coc2cc(O)ccc12`, the Potency [1] was “inactive”, the Potency [4] was “inactive” and the Potency [5] was “inactive”. For the same molecule, the Potency [3] was “inactive”.

In the case of `O=C(O)c1c(Cl)c(Cl)c(Cl)c(Cl)c1-c1c2cc(I)c(=O)c(I)c-2oc2c(I)c(O)c(I)cc12`, the Potency [1] was “inactive” and the Potency [2] was 14.8 µM (active).

For `O=C(O)C(O)Cc1ccc(O)c(O)c1` (configuration not stated), the Potency [1] was “inactive”, the Potency [4] was “inactive” and the Potency [3] was 23.5 µM (active).

For `CN(C)Cc1ccc(-c2nc3cccc4c3n2CCNC4=O)cc1`, the Potency [1] was “inactive”, the Potency [6] was “inactive” and the Potency [7] was “inactive”. The Potency [8] was “inactive”, the outcome [9] was “inactive” and the Potency [5] was 23.5 µM (active). For the same molecule, the Potency [2] was 23.5 µM (active) and the Potency [3] was 20.9 µM (active).

With `CCCCCCCCCCCC1=C(O)C(=O)C=C(O)C1=O` the Potency [1] was “inactive”, the Potency [5] was 20.9 µM (active) and the Potency [2] was 3.32 µM (active).

In the case of `N[C@H](CSC(c1ccccc1)(c1ccccc1)c1ccccc1)C(=O)O`, the Potency [1] was “inactive”, the Potency [5] was 5.26 µM (active) and the Potency [2] was 7.43 µM (active). For the same molecule, the Potency [3] was 18.7 µM (active).

With `COc1cccc([C@@H](C)NCCCc2ccccc2Cl)c1` the Potency [1] was “inactive”, the Potency [4] was “inactive” and the Potency [3] was “inactive”.

For `N#CC1(c2ccc(NC(=O)c3cccnc3NCc3ccncc3)cc2)CCCC1`, the Potency [1] was “inactive”, the Potency [4] was “inactive” and the Potency [3] was “inactive”.

In the case of `C[C@@H](O)[C@H]1C(=O)N2C(C(=O)O)=C(S[C@@H]3CN[C@H](C(=O)N(C)C)C3)[C@H](C)[C@H]12`, the Potency [4] was “inactive”.

In the case of `Cc1ccc(F)c(NC(=O)Nc2ccc(-c3cccc4[nH]nc(N)c34)cc2)c1`, the Potency [1] was “inactive”, the Potency [5] was 14.8 µM (active) and the Potency [2] was 13.2 µM (active).

In the case of `CC1(C)Cc2c(sc(NC(=S)NC(=O)c3ccccc3)c2C(=O)O)CO1`, the Potency [1] was “inactive” and the Potency [5] was “inactive”.

With `COc1ccc(C2Sc3ccccc3N(CCN(C)C)C(=O)C2OC(C)=O)cc1` (configuration not stated) the Potency [4] was “inactive”, the Potency [6] was “inactive” and the Potency [7] was “inactive”. For the same molecule, the Potency [8] was “inactive”, the outcome [9] was “inactive” and the Potency [5] was “inactive”. For the same molecule, the Potency [2] was “inactive”.

For `NC(CO)(CO)CCc1ccc(Sc2cccc(OCc3ccccc3)c2)cc1Cl`, the Potency [1] was “inactive”, the Potency [4] was “inactive” and the Potency [2] was 9.35 µM (active).

With `C[C@H](NC(=O)c1sccc1OCc1ccc(Cl)cc1)c1ccccc1` the Potency [1] was “inactive”, the Potency [4] was “inactive” and the Potency [2] was 20.9 µM (active).

With `CN(C)c1cc(NC(=O)CNC(C)(C)C)c(O)c2c1C[C@@H]1C[C@H]3[C@H](N(C)C)C(=O)C(C(N)=O)=C(O)[C@@]3(O)C(=O)C1=C2O` the Potency [1] was “inactive”, the Potency [5] was “inactive” and the Potency [2] was “inactive”. For the same molecule, the Potency [3] was “inactive”.

In the case of `N[C@@]1(C(=O)O)CS(=O)(=O)[C@H]2[C@H](C(=O)O)[C@H]21`, the Potency [1] was “inactive”, the Potency [5] was “inactive” and the Potency [2] was 9.35 µM (active). For the same molecule, the Potency [3] was “inactive”.

In the case of `O=C(O)c1cc(O)c2c(c1)C(=O)c1cccc(O)c1C2=O`, the Potency [4] was “inactive”.

For `CCOC(CN1C(=O)[C@](CC(=O)Nc2ccc(C)cc2)(NC(=O)Nc2ccc(C)cc2)c2ccccc21)OCC`, the Potency [1] was “inactive”, the Potency [4] was “inactive” and the Potency [3] was “inactive”.

For `O=C(NOCC(O)CO)c1cc(Br)c(F)c(F)c1Nc1ccc(I)cc1F` (configuration not stated), the Potency [1] was “inactive”, the Potency [5] was “inactive” and the Potency [3] was “inactive”.

In the case of `CN(C)C1CCN(C(=O)c2ccc(NC(=O)Nc3nc(N4CCOCC4)nc(N4CCOCC4)n3)cc2)CC1`, the Potency [4] was “inactive”, the Potency [6] was “inactive” and the Potency [7] was “inactive”. The Potency [8] was “inactive”, the outcome [9] was “inactive” and the Potency [5] was 0.0093 µM (active). For the same molecule, the Potency [3] was 0.166 µM (active).

In the case of `COc1ccc2c3c1OC1C[C@@H](O)C=C[C@@]31CCN(C)C2` (some centres not stated), the Potency [5] was “inactive”.

With `CCN(CC)CCOc1ccc(C(=C(Cl)c2ccccc2)c2ccccc2)cc1` the Potency [5] was “inactive” and the Potency [2] was 29.6 µM (active).

For `OC[C@H]1O[C@@H](n2cnc3c2NC=NC[C@@H]3O)C[C@H]1O`, the Potency [5] was “inactive” and the Potency [2] was “inactive”.

In the case of `NC(=O)NN=Cc1ccc([N+](=O)[O-])o1`, the Potency [5] was “inactive”.

For `CC[C@]1(O)C[C@@H]2CN(CCc3c([nH]c4ccccc34)[C@@](C(=O)OC)(c3cc4c(cc3OC)N(C=O)[C@@H]3C45CCN4CC=C[C@](CC)([C@H]45)[C@@H](OC(C)=O)[C@]3(O)C(=O)OC)C2)C1` (some centres not stated), the Potency [5] was 20.9 µM (active).

With `O=C1NC(=O)C(=Cc2ccc3c(c2)OC(F)(F)O3)S1` the Potency [5] was “inactive”.

In the case of `Nc1nc(F)nc2c1ncn2[C@@H]1O[C@H](COP(=O)(O)O)[C@@H](O)[C@H]1O`, the Potency [5] was 1.87 µM (active).

Source: PubChem BioAssay (NCATS)
